# Assay results taken from PubChem BioAssay (EPA / NIEHS).
# The source made the active and inactive calls. How the source made its calls: active means hit-call score of the fitted dose curve at least 0.9, where 1 is the maximum; inactive means score below 0.9.
# Columns and labels:
# [1] = read-out: Macrophage colony-stimulating factor (MCSF), CSF1 (gene 1435); assay: BSK_hDFCGF_MCSF: BioMAP Diversity Plus: hDFCGF Assay for Macrophage colony-stimulating factor (MCSF) Biomarker Activity (AID 2283060); settings: primary human foreskin fibroblasts; actives raise or lower the signal
# In short: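 Human foreskin primary fibroblasts were treated with test chemical for 24 h, and M-CSF was then measured by ELISA. Data were fitted bidirectionally against DMSO as the negative control and activity baseline.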
# [2] = BSK_hDFCGF_SRB: Viability Assessment in the BioMAP Diversity Plus: hDFCGF Assay (AID 2283061); settings: primary human foreskin fibroblasts;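 further: cells exposed to compound for 24 h before the read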
# In short: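 Human foreskin primary fibroblasts were treated with compound and assessed 24 h after dosing. Total protein was measured by sulforhodamine B staining (0.1% SRB after 10% TCA fixation, 560 nm read) as a cytotoxicity marker, with bidirectional fitting against DMSO baseline.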
# [3] = read-out: TIMP metallopeptidase inhibitor 1 (TIMP1), TIMP1 (gene 7076); assay: BSK_hDFCGF_TIMP1: BioMAP Diversity Plus: hDFCGF Assay for TIMP metallopeptidase inhibitor 1 (TIMP1) Biomarker Activity (AID 2283062); settings: primary human foreskin fibroblasts; actives raise or lower the signal
# In short: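 Primary human foreskin fibroblasts in the hDFCGF system were dosed with compound for 24 h, then TIMP-1 was measured by ELISA. Activity was fitted bidirectionally relative to DMSO control; parallel SRB staining assessed cytotoxicity.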
# [4] = read-out: Monokine induced gamma interferon (MIG), CXCL9 (gene 4283); assay: BSK_hDFCGF_MIG: BioMAP Diversity Plus: hDFCGF Assay for Monokine induced gamma interferon (MIG) Biomarker Activity (AID 2283063); settings: primary human foreskin fibroblasts; actives raise or lower the signal
# In short: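 ELISA read-out of MIG from primary human dermal fibroblasts 24 h post-dosing. Gain or loss of signal fitted bidirectionally, DMSO as baseline.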
# [5] = read-out: Matrix Metallopeptidase 1 (MMP1), MMP1 (gene 4312); assay: BSK_hDFCGF_MMP1: BioMAP Diversity Plus: hDFCGF Assay for Matrix Metallopeptidase 1 (MMP1) Biomarker Activity (AID 2283064); settings: primary human foreskin fibroblasts; actives raise or lower the signal
# In short: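 MMP1 levels quantified by ELISA 24 h after dosing human dermal fibroblast cultures, with parallel SRB total-protein staining for overt cytotoxicity. Data fitted in both directions against DMSO baseline.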
# [6] = read-out: Vascular cell adhesion molecule 1 (VCAM1), VCAM1 (gene 7412); assay: BSK_hDFCGF_VCAM1: BioMAP Diversity Plus: hDFCGF Assay for Vascular cell adhesion molecule 1 (VCAM1) Biomarker Activity (AID 2283065); settings: primary human foreskin fibroblasts; actives raise or lower the signal;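 on AC50: VCAM-1 protein level quantified by ELISA after 24 h chemical exposure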
# In short: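 Primary human foreskin fibroblasts (hDFCGF system) were dosed with chemical and VCAM-1 was measured by ELISA 24 h later. Bidirectional curve fitting used DMSO as negative control and activity baseline.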
# [7] = read-out: Plasminogen activator inhibitor-1 (PAI1), SERPINE1 (gene 5054); assay: BSK_hDFCGF_PAI1: BioMAP Diversity Plus: hDFCGF Assay for Plasminogen activator inhibitor-1 (PAI1) Biomarker Activity (AID 2283066); settings: primary human foreskin fibroblasts; actives raise or lower the signal
# In short: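 ELISA readout of PAI-1 from primary human skin fibroblast cultures, 24 h after compound addition. Gain or loss of signal was fitted bidirectionally against DMSO baseline.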
# [8] = read-out: Intercellular Adhesion Molecule 1 (ICAM1), ICAM1 (gene 3383); assay: BSK_KF3CT_ICAM1: BioMAP Diversity Plus: KF3CT Assay for Intercellular Adhesion Molecule 1 (ICAM1) Biomarker Activity (AID 2283067); settings: primary human keratinocytes with fibroblasts; actives raise or lower the signal
# In short: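 Human keratinocyte plus foreskin fibroblast primary co-culture was exposed to chemical for 24 h. ICAM-1 was then quantified by ELISA, and the data were fit bidirectionally against DMSO as the negative control and baseline.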
# [9] = read-out: Interferon-gamma inducible Protein 10 (IP10), CXCL10 (gene 3627); assay: BSK_KF3CT_IP10: BioMAP Diversity Plus: KF3CT Assay for Interferon-gamma inducible Protein 10 (IP10) Biomarker Activity (AID 2283068); settings: primary human keratinocytes with fibroblasts; actives raise or lower the signal
# In short: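 KF3CT co-culture (keratinocytes + foreskin fibroblasts), 24 h compound, IP-10 by ELISA; bidirectional fit vs DMSO baseline.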
# [10] = BSK_KF3CT_SRB: Viability Assessment in the BioMAP Diversity Plus: KF3CT Assay (AID 2283069); settings: primary human keratinocytes with fibroblasts
# In short: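 Cytotoxicity was gauged by SRB staining (0.1% SRB, 10% TCA fixation, 560 nm) of parallel cultures at 24 h. The cells were primary human skin keratinocytes co-cultured with fibroblasts, and activity was fitted in both directions against DMSO.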
SMILES,outcome [1],outcome [2],outcome [3],outcome [4],outcome [5],outcome [6],outcome [7],outcome [8],outcome [9],outcome [10],AC50 [9],AC50 [1],AC50 [2],AC50 [3],AC50 [4],AC50 [5],AC50 [6],AC50 [7],AC50 [10],AC50 [8]
COP(N)(=O)SC (stereo not given),inactive,inactive,inactive,inactive,inactive,inactive,inactive,inactive,inactive,inactive,,,,,,,,,,
CCCCC(CC)COC(=O)c1ccccc1C(=O)OCC(CC)CCCC (stereo not given),inactive,inactive,inactive,inactive,inactive,inactive,inactive,inactive,,inactive,15.1 µM (active),,,,,,,,,
C#CCOS(=O)OC1CCCCC1Oc1ccc(C(C)(C)C)cc1 (stereo not given),,,,,,,,inactive,,,12.8 µM (active),4.84 µM (active),3.73 µM (active),5.66 µM (active),13 µM (active),10 µM (active),3.65 µM (active),5.14 µM (active),9.7 µM (active),
COC(=O)C=C(C)OP(=O)(OC)OC,,inactive,,inactive,inactive,inactive,inactive,inactive,inactive,inactive,,0.157 µM (active),,0.273 µM (active),,,,,,
CCOC(=O)CC(SP(=S)(OC)OC)C(=O)OCC (stereo not given),inactive,inactive,inactive,inactive,inactive,inactive,inactive,inactive,inactive,inactive,,,,,,,,,,
CCc1nn(C)c(C(=O)NCc2ccc(C(C)(C)C)cc2)c1Cl,,,,,,,,,,,18.7 µM (active),23.9 µM (active),27.5 µM (active),32.1 µM (active),33.7 µM (active),32.2 µM (active),20 µM (active),15.5 µM (active),32.4 µM (active),32.9 µM (active)
CO/C=C(/C(=O)OC)c1ccccc1Oc1cc(Oc2ccccc2C#N)ncn1,inactive,inactive,inactive,inactive,inactive,inactive,inactive,inactive,inactive,inactive,,,,,,,,,,
CCOC(=O)C(Cl)Cc1cc(-n2nc(C)n(C(F)F)c2=O)c(F)cc1Cl (stereo not given),inactive,inactive,inactive,inactive,inactive,inactive,inactive,inactive,inactive,inactive,,,,,,,,,,
CC(Oc1ccc(Cl)cc1Cl)C(=O)O (stereo not given),inactive,inactive,inactive,inactive,inactive,inactive,inactive,inactive,inactive,inactive,,,,,,,,,,
COc1ccc(C(c2ccc(OC)cc2)C(Cl)(Cl)Cl)cc1,,,inactive,inactive,,,,inactive,inactive,,,9.16 µM (active),11 µM (active),,,5.09 µM (active),20 µM (active),14.7 µM (active),8.76 µM (active),
COC(=O)c1ccccc1C(=O)OC,inactive,inactive,inactive,inactive,inactive,inactive,inactive,inactive,inactive,inactive,,,,,,,,,,
